In the library only some 1.1% were active in any assay of this set; here they are far more common.
VCAM1 TNFa inh: inhibitors of TNFa-induced VCAM1 expression, primary screen, imaging, HUVEC, TNFa stimulus, immunofluorescence; HUVEC TNFa-induced VCAM-1 immunofluorescence, high-content imaging; inhibition, % at 2 µM; actives 0.48% (n = 95,000); AID 802, 2007;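 active = inhibition above the batch mean plus 3 SD, with images confirmed as a hit by eye, cut at about 37% in these data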;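 also: 0% = TNF-stimulated DMSO wells and 100% = unstimulated control wells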
E-sel TNF inh: E-selectin induction blockers in HUVEC – imaging, immunofluorescence, high content, primary screen; HUVEC TNFa-induced E-selectin immunofluorescence; inhibition, % at 2 µM; actives 0.71% (n = 120,000); AID 1246, 2008;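 active = inhibition above the batch mean plus 3 SD, and confirmed as a hit on visual image review, cut at about 43% in these data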;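 also: 0% = TNF-stimulated DMSO wells and 100% = unstimulated control wells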
HUVEC tox TNFa: cytotoxicity in TNFa-stimulated HUVEC, primary screen, cytotoxicity control for VCAM1 expression modulator project, imaging, Hoechst nuclei count; actives 0.17% (n = 93,000); HUVEC TNFalpha-stimulated, Hoechst cell count; cell count reduction, % at 2 µM;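 active = cell count reduction exceeding the screen mean by over 5 SD, scaled to untreated wells per plate, cut at about 78% in these data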;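 also: cells counted after 24 h of TNF alpha exposure following the 1 h pretreatment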
cytoskel mod: modifiers of F-actin cytoskeleton organization, primary screen, imaging, HUVEC, phalloidin staining, high-content imaging; inhibition, % at 2 µM; HUVEC TNFa F-actin phalloidin imaging; actives 0.18% (n = 91,000);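 active = inhibition above the batch mean plus 3 SD and confirmed as a hit by visual image inspection, cut at about 30% in these data, passing the limit was not always enough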
An asterisk follows results filed as active; u = inconclusive; x = no result shown.

SMILES	VCAM1 TNFa inh	E-sel TNF inh	HUVEC tox TNFa	cytoskel mod
Cc1ccc(Cl)c(OC(=O)c2nn(C(C)C)c(=O)c3ccccc23)c1	x	-2.9	x	x
COc1ccc(NC(=O)/C(Cl)=C(/Cl)S(=O)Cc2ccccc2)cn1 (centres undefined)	87.8*	x	99.2*	8.3
Cc1nc2ccccc2n1-c1nc(-c2ccco2)cc(C(F)(F)F)n1	x	99.8*	x	x
Cc1cc(S(=O)(=O)N2CCN(c3ccccc3O)CC2)c(C)s1	15.0	56.8*	-13.3	5.7
COCCNC(=O)C(c1cccs1)N(Cc1cccs1)C(=O)Cn1nnc2ccccc21 (centres undefined)	-10.5	9.1	-0.4	32.3*
CCOC(=O)C1CCN(C(=O)c2cn(CCOC)c(=O)c3c2c2ccccc2n3C)CC1	-13.7	-41.2	57.4	39.2*
CC(=O)NC(=S)Nc1ccccc1C(=O)Nc1ccccc1	x	9.6	x	x
O=C1SC(SC(=Nc2ccccc2)Nc2ccccc2)C(=O)N1c1ccccc1 (centres undefined)	x	23.1	x	x
COc1cc(/C=C/C(=O)N2CCCN(C(=O)/C=C/c3cc(OC)c(OC)c(OC)c3)CC2)cc(OC)c1OC	x	5.3	x	x
CCCn1nnc(NC(=O)c2cccc(OCC)c2)n1	6.8	11.2	-17.6	-2.7
CC(C)NS(=O)(=O)c1ccc(CCC(=O)N2CCC(C(N)=O)CC2)cc1	x	-2.6	x	x
CCN(Cc1ccccc1)C(=O)c1ccc(Cl)cc1[N+](=O)[O-]	x	2.2	x	x
CC(C)NC1CS(=O)(=O)CC1O (centres undefined)	u	11.6	100.0*	u
Cc1ccc(C2=NN(S(=O)(=O)c3ccccc3)C(c3ccccc3O)C2)cc1 (centres undefined)	x	15.0	x	x
O=C(c1ccc(Cn2cc(Br)cn2)cc1)N1N=C(C(F)F)CC1(O)C(F)F (centres undefined)	x	-2.0	x	x
COc1cc(C2C(C#N)=C(N)Oc3cc(C)n(CCc4ccccc4)c(=O)c32)cc2c1OCO2 (centres undefined)	x	95.0*	x	x
C=CCNC(=S)NNC(=O)c1ccc(Br)cc1	x	63.0*	x	x
COCCNC(=O)c1cn(C)c2ccccc2c1=O	x	-0.8	x	x
Cc1ccc(SCCC(=O)Nc2ccccc2C(=O)NC(C)C)cc1	x	66.7*	x	x
CCCCS(=O)(=O)/C=C\C=C/S(=O)(=O)CCCC	86.3*	x	28.1	28.1
O=C(Nc1ccc2oc(-c3cccnc3)nc2c1)c1ccc([N+](=O)[O-])o1	x	96.9*	x	x
COc1ccc(-c2nc(CS(=O)CC(=O)NCc3cccnc3)c(C)o2)cc1 (centres undefined)	18.5	x	82.2*	13.2
COc1ccc(CCNc2oc(-c3ccc(OC)c(OC)c3)nc2C#N)cc1	23.7	5.0	20.2	-0.4
Cc1nc2scc(-c3ccccc3)c2c(=O)n1N=C1C=CC(=O)C=C1	x	88.3*	x	x
CN1C(=O)S/C(=C\c2ccccc2OCc2ccc(C(=O)O)cc2)C1=O	x	100.0*	x	x
SMILES	VCAM1 TNFa inh	E-sel TNF inh	HUVEC tox TNFa	cytoskel mod
COCCNC(=O)C(c1cccs1)N(Cc1ccccc1)C(=O)Cn1nnc2ccccc21 (centres undefined)	11.4	14.1	-12.0	-3.4
COc1ccc(C(=O)c2ccc(N(C)C)cc2)c(OC)c1	7.6	x	-28.6	0.5
NC(=O)COC(=O)CCCc1c[nH]c2ccccc12	93.9*	x	79.3*	-55.8
Cc1cc(C)cc(CSCC(=O)N/N=C/c2ccc(OCC(=O)NCc3ccco3)cc2)c1	0.0	48.3	8.8	11.5
N#CCCS(=O)(=O)c1nnnn1-c1ccccc1	15.4	42.8	2.8	0.2
O=c1[nH]c(-c2ccccn2)nc2sc(-c3ccccc3)cc12	x	-23.9	x	x
O=C(NCc1ccccc1)N1CCN(c2ccc(F)cc2)CC1	-6.5	-47.5	-31.7	6.0
C=CCn1c(C(CCCC)CC(O)COCC(C)C)n[nH]c1=S (centres undefined)	x	10.5	x	x
O=C(Nc1ccc(Oc2ccccc2)cc1)C1CCCN(c2ncccn2)C1 (centres undefined)	1.0	-23.4	-5.0	70.7*
C=CCn1c(SCC(=O)Nc2ccc(-c3nc4ccc(C)cc4s3)cc2)nnc1-c1ccccc1	x	15.8	x	x
COc1cccc(/C=N/NC(=O)c2c(-c3ccccc3)noc2C)c1	5.7	53.7*	0.0	5.1
CC(C)(C)n1nc2c(c1NC(=O)Cc1ccccc1)CS(=O)(=O)C2	x	6.7	x	x
O=C1CCCC2=C1C(c1ccsc1)CC(=O)N2c1ccccc1 (centres undefined)	11.5	35.5	0.0	7.5

Bioassay records: PubChem BioAssay, Columbia University Molecular Screening Center
